Bioassay records deposited in PubChem by The Scripps Research Institute Molecular Screening Center.
The list is not random: actives were taken first. Their share in the collection is about 2.4%.
CHO-K1 Ca PAM: nonselective calcium activators in parental CHO-K1 cells, primary screen, counter-screen for M1 PAM project, cell-based, Fluo-8 calcium fluorescence, full deck, 1536-well; AID 602247, 2012; activation, % at 3 µM; ATP EC20; 0% at ATP EC20, 100% at ATP max; actives 0.02% (n = 360,000);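 active means activation above the run cutoff, the mean activation of all test compounds plus 3 SD, cut at about 40% in these data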;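 further: peak over basal fluorescence ratio in a 140 s read after ATP addition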
CHRM1 antagonist: human M1 muscarinic receptor antagonists, primary screen, CHO-K1 cells, Fluo-8 calcium fluorescence, 1536-well; inhibition, % at 3 µM; actives 1.3% (n = 360,000); CHO-K1 hM1, ACh EC80 antagonist; Muscarinic acetylcholine receptor M1 (Homo sapiens), P11229; AID 588852, 2011;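 active means percent inhibition above its own plate's cutoff, namely the mean of that plate's compound wells plus 3 SD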;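 further: peak over basal fluorescence ratio during 140 s after agonist addition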
Target sequence (P11229 whole entry, looked up): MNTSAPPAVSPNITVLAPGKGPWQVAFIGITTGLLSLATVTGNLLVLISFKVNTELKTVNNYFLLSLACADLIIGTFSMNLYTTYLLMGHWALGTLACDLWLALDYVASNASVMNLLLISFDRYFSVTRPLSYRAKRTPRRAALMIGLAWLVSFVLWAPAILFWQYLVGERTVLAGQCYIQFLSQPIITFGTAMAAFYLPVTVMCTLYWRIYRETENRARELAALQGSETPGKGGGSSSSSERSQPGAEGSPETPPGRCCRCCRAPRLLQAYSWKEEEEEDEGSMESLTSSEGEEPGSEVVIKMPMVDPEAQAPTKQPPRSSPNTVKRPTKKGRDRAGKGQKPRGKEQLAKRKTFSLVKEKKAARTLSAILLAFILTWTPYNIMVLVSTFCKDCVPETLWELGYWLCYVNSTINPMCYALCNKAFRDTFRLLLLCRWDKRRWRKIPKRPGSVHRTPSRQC
M1 PAM: human M1 muscarinic receptor positive allosteric modulators, primary screen, CHO-K1 cells, Fluo-8 calcium fluorescence, 1536-well; AID 588819, 2011; activation, % at 3 µM; actives 0.088% (n = 360,000); Muscarinic acetylcholine receptor M1 (Homo sapiens), P11229; CHO-K1 hM1, ACh EC20; 0% = ACh EC20, 100% = maximal ACh; in the data active means activation above about 19%, passing the limit was not always enough
CHRM1 agonist: human M1 muscarinic receptor agonists, primary screen, Fluo-8 calcium fluorescence, CHO-K1 cells, HTS | Muscarinic acetylcholine receptor M1 (Homo sapiens), P11229 | CHO-K1 hM1, agonist mode; 0% DMSO, 100% acetylcholine EC100 | activation, % at 3 µM | actives 0.33% (n = 360,000) | AID 588814, 2011;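 active means activation above the run's mean compound activation plus 3 SD, cut at about 16% in these data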;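 further: peak over basal fluorescence ratio within a 140 s kinetic read after compound addition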
CHO-K1 Ca ag: counter-screen for M1 agonists: effect in parental CHO-K1 cells | Fluo-8 calcium fluorescence; scaled to maximal ATP response, vehicle zero | activation, % at 3 µM | actives 0.48% (n = 360,000) | AID 602248, 2012; in the data active means activation above about 15%;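 further: untransfected CHO-K1 host cells lacking M1 receptor as counterscreen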
CHO-K1 Ca antag: M1 antagonist counterscreen hit in parental CHO-K1 cells; ATP-induced calcium, Fluo-8 fluorescence; inhibition, % at 3 µM; actives 0.6% (n = 360,000);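 active means inhibition above a per-plate cutoff, the plate's mean sample inhibition plus 3 SD, cut at about 24% in these data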
Hits are given with their value; n = inactive.

SMILES	CHO-K1 Ca PAM	CHRM1 antagonist	M1 PAM	CHRM1 agonist	CHO-K1 Ca ag	CHO-K1 Ca antag
COc1ccc(CN(CCNC(=O)CCCCC(=O)NCCN(Cc2ccc(OC)cc2)C(C)C)C(C)C)cc1	n	73	n	n	n	n
O=C(OCC(=O)N1CCCCCC1)c1ccc(Cl)c(S(=O)(=O)N2CCCC2)c1	n	n	n	n	16	n
O=C(NC(N1CCOCC1)C(Cl)(Cl)Cl)c1ccc(F)cc1 (configuration not stated)	n	n	n	n	18	n
O=C(Nc1ccc(C(F)(F)F)cc1)c1csc(-c2ccncc2)n1	n	n	n	n	n	n
COc1ccc(C(=O)NC(=S)NNC(=O)[C@H]2C[C@@H]2c2ccccc2)cc1OC	n	n	n	19	n	n
COc1cc(CN2CC(=O)N(c3cccc(Cl)c3C)C2=S)cc(OC)c1OC	n	n	n	n	23	n
O=C(Cn1cc(C(=S)N2CCOCC2)c2ccccc21)N1CCOCC1	n	n	n	n	n	n
Cc1nnc(NC(=O)c2ccc3ccccc3n2)s1	n	n	n	n	20.4	n
COC(=O)c1ccc(OC(=O)CCN2c3ccccc3Sc3ccccc32)cc1	n	n	n	n	n	n
COc1cc(CN2CC(=O)N(c3ccccc3Cl)C2=S)cc(OC)c1OC	n	34	n	n	19	n
NC(=O)c1c(-c2ccc(Cl)cc2Cl)csc1NC(=O)Cc1ccccc1	n	44	n	n	n	n
Cc1ccc(S(=O)(=O)Nc2cccc(C(=O)NCC(c3ccco3)N(C)C)c2)cc1F (configuration not stated)	n	43.1	n	n	n	n
COc1ccc(C(=O)COC(=O)CCN2C(=O)C3C4CCC(C4)C3C2=O)cc1 (configuration not stated)	n	n	n	n	n	24.3
CCN(CC)CCn1c2ccccc2c2nc3ccccc3nc21	n	n	n	n	n	n
CCn1c(-c2ccc(-c3ccccc3)cc2)c[nH]c1=S	n	48	n	n	n	n
CCc1nc2ccc(C(=O)N(C)CCCN(C)C)cn2c1N(C)Cc1cc2ccccc2s1	n	38	n	n	n	n
COc1ncnc2c1ncn2CCCN1CCN(Cc2cccc3ccccc23)CC1	n	n	n	n	n	n
S=C(Nc1cccc2ccccc12)NN1CCOCC1	n	n	n	n	n	n
Cc1cc(OCC(=O)Nc2cccc(S(=O)(=O)N3CCCCC3)c2)ccc1Cl	n	n	n	n	n	n
CCOC(=O)C(=O)N(C)c1c(CC)nc2c(OCc3cc(Cl)cc(Cl)c3)cccn12	n	n	n	n	n	28.8
Cn1ccc2c(-c3ccc(F)cc3)cc3c(c21)C1CCC3C1 (configuration not stated)	n	n	n	n	n	n
Cc1c(C(=O)NCCC2=CCCCC2)oc2ccc(S(=O)(=O)N3CCC4(CC3)OCCO4)cc12	n	35	n	n	n	n
CCOC(=O)N1CCN(C(=O)c2ccc3c(c2)NC(=O)/C(=C\c2ccc(OC)c(OC)c2)S3)CC1	n	51.5	n	n	n	n
C[C@H](NC(=O)CC[C@H]1O[C@@H](n2ccc(=O)[nH]c2=O)[C@H](O)[C@@H]1O)C(=O)O	n	n	n	n	n	n
COc1ccccc1NC(=O)C(C)OC(=O)C1CC(=O)N(Cc2ccco2)C1 (configuration not stated)	n	n	n	n	n	n
N#Cc1c(C(F)(F)F)cc(-c2ccco2)nc1SCc1ccccn1	n	n	n	n	18	n
